The target of experiment [1] is Lysosomal acid glucosylceramidase (Homo sapiens) (UniProt P04062). In words: Glucocerebrosidase-p2 (AID 348; in the data active = potency below about 10 µM; note: potency is the fitted concentration of half-maximal effect). To be noted: purified GBA, blue fluorogenic substrate, 40 min. An outline of the steps:
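Compounds titrated from 0.6 nM upwards against 0.2 nM enzyme in pH 5.9 citric acid/KH2PO4, taurocholate, tween-20; blue fluorogenic substrate 80 uM, 40 min room temperature, stopped and read Ex 365/Em 440 for AC50.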

The nature of experiment [2]: AP1 Signaling Pathway (AID 357; active = well fitted curve in either direction with a large enough effect, not every such curve was filed as active;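 note: ME-180 reporter cells stimulated with EGF at its EC50 level; % is set by controls: 0 for no effect and ±100 for the full control effect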). The conditions noted are these: ME-180 AP-1-bla reporter, EGF-induced, beta-lactamase ratio, 5 h; at 7.69 µM (top of the series) unless noted. In short, it runs like this:
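Read-out was the 460nm/530nm emission ratio (excitation 405nm) after CCF4 loading for 2.5 hours at room temperature. Cells carried an AP-1-driven beta-lactamase reporter, were stimulated with EC50 EGF plus compound for 5 hours, and AC50 values came from titrations.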

Experiment [3] addresses Cytochrome P450 1A2 (Homo sapiens) (UniProt P05177). In words: p450-cyp1a2 (AID 410; calls by dose curve; note: potency is the fitted concentration of half-maximal effect). In short, it runs like this:
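Luminescent readout of luciferin formed from Luciferin-ME by human CYP1A2; data normalized against complete inhibition by 57 uM furafylline. Enzyme 20nM, substrate 100uM at Km, 100mM KPO4 buffer, 60 min reaction at room temperature.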

Experiment [4] is described as follows: NFAT Signaling Pathway (AID 444; active = well fitted curve in either direction with a large enough effect, not every such curve was filed as active;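 note: carbachol stimulus at about its EC50 of 1 µM final; % is set by controls: 0 for no effect and ±100 for the full control effect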). To be noted: Jurkat NFAT-bla M1, carbachol, beta-lactamase ratio, 5 h; at 7.69 µM (top of the series) unless noted. An outline of the steps:
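Read-out: CCF4 FRET ratio (460 nm/530 nm) after 1 h RT dye loading, used for %activity and AC50 from titration series. Cells: Jurkat NFAT-β-lactamase/M1 line, treated with compound plus 1 uM carbachol for 5 h, 37 °C.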

Experiment [5] in a line: Stat Signaling Pathway (AID 446; active = well fitted curve in either direction with a large enough effect, not every such curve was filed as active;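 note: ME-180 cervical cancer cells given 40 pM IL-6 alongside compound; SIE-controlled beta-lactamase reporter measured as 460/530 nm FRET emission ratio; % is set by controls: 0 for no effect and ±100 for the full control effect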). The conditions noted are these: ME-180 (cervical carcinoma) SIE beta-lactamase reporter, IL-6 stimulated, 5 h; at 7.69 µM (top of the series) unless noted. An outline of the steps:
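ME-180 cells carrying a SIE-driven beta-lactamase reporter are stimulated with 40 pM IL-6 for 5 h at 37C in the presence of compound. The 460/530 nm FRET substrate ratio is read after 2.5 h at RT. Data are normalised to 300 pM IL-6 and to 125 nM JAK inhibitor controls.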

The target of experiment [6] is Glucocorticoid receptor (Homo sapiens) (UniProt P04150). In words: GR-GFP Redistribution (AID 450;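 active = compounds whose dose series gives a full or clear partial fitted curve of increased nuclear translocation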; note: potency is the fitted concentration of half-maximal effect). The conditions noted are these: U2OS GR-GFP nuclear translocation, laser cytometry, 2 h.
Experiment [7] has the same target. The experiment in a line: GR-EFC Redistribution (AID 451; calls by dose curve; note: potency is the fitted concentration of half-maximal effect). The conditions noted are these: CHO-K1 GR-EFC translocation, beta-gal luminescence, 2 h. In short, it runs like this: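 Translocation of GR-ED fusion to nuclear EA restores b-gal, read by luminescence after 1 h room-temperature detection. Engineered CHO-K1 biosensor cells, 1,000/well, exposed 2 h at 37 C to titrations up to 46 uM final.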

In experiment [8] the target is Mitogen-activated protein kinase 10 (Mus musculus) (UniProt Q61831). In words: JNK3 AlphaScreen Assay (AID 530; active = well fitted curve in either direction with a large enough effect, not every such curve was filed as active;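 note: kinase came from lysate of stimulated human HepG2 cells; signal reports phosphorylation of biotinylated GST-cJun 1-79 at Ser73 with 10 µM ATP; % is set by controls: 0 for no effect and ±100 for the full control effect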). An outline of the steps:
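Compound titrations were preincubated 15 minutes at room temperature with substrate, antibody and pre-activated JNK3-containing HepG2 lysate. Reactions were started with 10 uM ATP and stopped with EDTA-containing bead buffer for AlphaScreen detection.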
Background: Bead proximity is the source of the signal in Alpha formats.

Experiment [9] concerns the target Dual specificity protein kinase CLK4 (Homo sapiens) (UniProt Q9HAZ1). In words: qHTS Assay for Inhibitors of CDC-like Kinase 4 (ADP-FP Assay) (AID 1795). Note: % is set by controls: 0 for no effect and ±100 for the full control effect; nearly all actives have a fitted effect of over 60% in size. An outline of the steps:
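Recombinant human Clk4 (6.25 nM) phosphorylated RS repeat peptide (100 uM) with 1 uM ATP in Tris pH 7.5/MgCl2/EGTA/DTT/Triton buffer for one hour. ADP was quantified by Transcreener competitive fluorescence polarization against an ADP calibration curve.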
For orientation: Quantitative high-throughput screening tests each substance at several concentrations.

The target in experiment [10] is Ubiquitin carboxyl-terminal hydrolase 1 (Homo sapiens) (UniProt O94782). The experiment in a line: Inhibitors of USP1/UAF1: Pilot qHTS (AID 504865). Note: potency is the fitted concentration of half-maximal effect; nearly all actives have a fitted effect of over 35% in size. In short, it runs like this: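 USP1/UAF1 complex (1nM) preincubated with compound 15 min at room temperature, then Ub-Rho substrate (150nM final) added. Fluorescence read kinetically at 480/540 nm, 6 reads every 60 seconds. Buffer: 50mM HEPES pH 7.8, 0.5mM EDTA, 0.1 mg/ml BSA, 1mM TCEP, 0.01% Tween-20.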

Experiment [11] is described as follows: Primary qHTS for small molecule stabilizers of the endoplasmic reticulum resident proteome: Secreted ER Calcium Modulated Protein (SERCaMP) assay (AID 1508630). Note: % is set by controls: 0 for no effect and ±100 for the full control effect. In short, it runs like this: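 GLuc-SERCaMP-expressing SH-SY5Y cells, pretreated 16 h with compound, are challenged with thapsigargin to empty ER calcium stores; after 4 h, coelenterazine is added directly to the medium and luminescence is imaged.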

The target of experiment [12] is Rap guanine nucleotide exchange factor 3 (Homo sapiens) (UniProt O95398). The experiment in a line: Confirmatory qHTS for antagonist of cAMP-regulated guanine nucleotide exchange factor 3 (EPAC1) (AID 1645880).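 Note: plate controls were DMSO only for no effect and full effect of the ATA control for full effect; nearly all actives have a fitted effect of over 55% in size.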 An outline of the steps: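 Nucleotide exchange uses 100 nM EPAC1, 250 nM RAP1B-BODIPY-GDP and 50 uM GDP, with compounds in a concentration-titration series. After 5 min at room temperature, fluorescence (480 nm ex/540 nm em) is read every 5 min for 30 min. Data are normalized to control ATA and DMSO.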

Experiment [13] has the same target. In words: Confirmatory qHTS for agonist of cAMP-regulated guanine nucleotide exchange factor 3 (EPAC1) (AID 1645881).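 For activation: EPAC1 catalysed release of BODIPY-GDP from Rap1B seen as fluorescence loss; 100% = effect of cAMP agonist control.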 Note: nearly all actives have a fitted effect of over 75% in size. Note: potency is the fitted concentration of half-maximal effect.
The target of experiment [14] is Rap guanine nucleotide exchange factor 4 (Homo sapiens) (UniProt Q8WZA2). The experiment in a line: Confirmatory qHTS for agonist of cAMP-regulated guanine nucleotide exchange factor 4 (EPAC2) (AID 1645884).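 Note: nucleotide exchange releases bodipy-GDP from Rap1 and this lowers its fluorescence; % is set by controls: 0 for no effect and ±100 for the full control effect; nearly all actives have a fitted effect of over 65% in size.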
Experiment [15] shares this target. The experiment in a line: Confirmatory qHTS for antagonist of cAMP-regulated guanine nucleotide exchange factor 4 (EPAC2) (AID 1645885). Note: nearly all actives have a fitted effect of over 25% in size. Note: potency is the fitted concentration of half-maximal effect.
In experiment [16] the target is 3',5'-cyclic-AMP phosphodiesterase 4B (Homo sapiens) (UniProt Q07343). In words: qHTS Assay for Inhibitors of PDE-IV (AID 607; active = well fitted activation curve with a large enough effect in the main read-out, with a control signal flat, not every such curve was filed as active; note: % of control where 0% means no effect). An outline of the steps: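 HEK293 ACTOne cells with CNG channel (1000/well), endogenous PDE4; membrane potential dye, compounds up to 22.9 uM final. Fluorescence Ex 535/Em 590; RO 20-1724 (100 uM final) as reference.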
The target in experiment [17] is Cytochrome P450 3A4 (Homo sapiens) (UniProt P08684). The experiment in a line: qHTS Assay for Activators of Cytochrome P450 3A4 (AID 885). Note: nearly all actives have a fitted effect of over 65% in size. In short, it runs like this:
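Human CYP3A4 (20 nM) with Luciferin-PPXE at 25 uM (its KM) in 200 mM KPO4; 10 min compound preincubation, then NADPH regeneration and 60 min reaction at RT. Luciferin read by luminescence; normalized to 57 uM ketoconazole full inhibition.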

Experiment [18] is described as follows: Confirmation and Secondary Assay for Modulators of Hemoglobin Beta Chain Splicing at IVS2 654 locus (AID 910).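 Note: HeLa cells stably carrying EGFP split by mutant beta-globin IVS2-654 intron; per-well total GFP intensity by laser scanning cytometry after 2-day treatment; % of control where 0% means no effect.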 An outline of the steps: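 Readout: per-well total peak green fluorescence (488 nm ex, 500–520 nm em) from objects 5–250 µm, reflecting correct splicing of an EGFP-654 reporter. Compounds were applied for 2 days at 37 °C to overnight-plated HeLa EGFP-654 cells; controls were DMSO and 500 nM IVS2-654 PNA.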

Experiment [19] can be described thus: qHTS Assay for Lipid Storage Modulators (AID 1519; calls by dose curve). The conditions noted are these: Drosophila S3 cells, BODIPY lipid droplet/cell ratio, laser cytometry, cells loaded with oleic acid; for activity change, negative = inhibition: at 57.5 µM (top of the series). An outline of the steps: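 Cells seeded at 5,000 per well were treated with compounds over a concentration series and loaded with oleic acid (400 uM, as added). Lipid droplet fluorescence (488 nm excitation, 500-530 nm channel) was read by laser-scanning cytometry and normalized to 20 uM Triacsin C.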

The mark [20] stands for this setting: measured here: cell count channel max response.
Where [21] appears, read: measured here: lipid channel max response.

Inconclusive results are not listed. The source made the active and inactive calls. Unless noted, calls come from the whole dose curve; as a rule, active = well fitted curve in the direction sought with a large enough effect; inconclusive = small, poorly fitted or top-dose-only effect, or another doubt; inactive = no such curve, though single readings can be large; an effect the other way counts as inactive or inconclusive. Bounds are passed on as bounds.

Sequence of Cytochrome P450 1A2 (Homo sapiens) (P05177 whole entry, looked up): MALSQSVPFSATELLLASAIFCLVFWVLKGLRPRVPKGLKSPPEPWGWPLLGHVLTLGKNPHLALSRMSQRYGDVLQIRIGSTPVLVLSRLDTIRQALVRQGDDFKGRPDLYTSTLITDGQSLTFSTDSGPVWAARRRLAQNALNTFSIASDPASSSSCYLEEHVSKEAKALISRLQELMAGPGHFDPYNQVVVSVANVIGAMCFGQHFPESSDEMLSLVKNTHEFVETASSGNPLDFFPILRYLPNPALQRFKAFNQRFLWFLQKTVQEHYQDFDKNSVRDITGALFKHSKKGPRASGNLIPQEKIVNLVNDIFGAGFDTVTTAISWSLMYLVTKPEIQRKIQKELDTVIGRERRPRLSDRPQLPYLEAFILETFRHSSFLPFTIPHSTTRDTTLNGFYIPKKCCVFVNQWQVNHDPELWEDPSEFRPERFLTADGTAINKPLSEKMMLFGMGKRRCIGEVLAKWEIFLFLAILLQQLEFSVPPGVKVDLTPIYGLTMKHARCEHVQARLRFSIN
Sequence of Lysosomal acid glucosylceramidase (Homo sapiens) (P04062 whole entry, looked up): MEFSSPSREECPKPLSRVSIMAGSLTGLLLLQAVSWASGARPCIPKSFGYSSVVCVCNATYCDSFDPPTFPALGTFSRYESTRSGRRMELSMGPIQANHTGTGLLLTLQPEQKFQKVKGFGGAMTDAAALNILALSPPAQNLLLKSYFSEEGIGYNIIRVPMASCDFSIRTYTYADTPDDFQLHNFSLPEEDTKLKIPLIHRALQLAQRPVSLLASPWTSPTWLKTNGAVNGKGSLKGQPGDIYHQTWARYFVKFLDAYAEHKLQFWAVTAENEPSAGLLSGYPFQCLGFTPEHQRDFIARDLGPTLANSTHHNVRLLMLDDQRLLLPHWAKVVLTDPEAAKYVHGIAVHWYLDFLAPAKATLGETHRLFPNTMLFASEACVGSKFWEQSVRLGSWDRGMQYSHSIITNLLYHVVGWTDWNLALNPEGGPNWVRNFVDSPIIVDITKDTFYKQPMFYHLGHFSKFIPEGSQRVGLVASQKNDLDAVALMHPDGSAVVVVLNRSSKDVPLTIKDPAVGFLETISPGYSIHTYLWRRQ
Sequence of Dual specificity protein kinase CLK4 (Homo sapiens) (Q9HAZ1 whole entry, looked up): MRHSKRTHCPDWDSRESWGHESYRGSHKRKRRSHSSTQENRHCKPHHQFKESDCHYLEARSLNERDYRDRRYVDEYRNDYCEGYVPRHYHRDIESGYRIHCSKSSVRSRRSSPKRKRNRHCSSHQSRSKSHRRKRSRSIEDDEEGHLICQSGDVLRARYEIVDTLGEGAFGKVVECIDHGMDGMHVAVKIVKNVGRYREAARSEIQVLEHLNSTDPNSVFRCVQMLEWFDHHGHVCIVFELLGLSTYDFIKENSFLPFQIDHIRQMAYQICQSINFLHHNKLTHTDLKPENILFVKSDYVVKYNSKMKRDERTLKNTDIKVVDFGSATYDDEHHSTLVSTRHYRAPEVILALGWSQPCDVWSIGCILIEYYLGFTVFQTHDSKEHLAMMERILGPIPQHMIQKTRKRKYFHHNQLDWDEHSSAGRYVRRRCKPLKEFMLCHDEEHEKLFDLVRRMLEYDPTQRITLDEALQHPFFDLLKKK
Sequence of Rap guanine nucleotide exchange factor 4 (Homo sapiens) (Q8WZA2 whole entry, looked up): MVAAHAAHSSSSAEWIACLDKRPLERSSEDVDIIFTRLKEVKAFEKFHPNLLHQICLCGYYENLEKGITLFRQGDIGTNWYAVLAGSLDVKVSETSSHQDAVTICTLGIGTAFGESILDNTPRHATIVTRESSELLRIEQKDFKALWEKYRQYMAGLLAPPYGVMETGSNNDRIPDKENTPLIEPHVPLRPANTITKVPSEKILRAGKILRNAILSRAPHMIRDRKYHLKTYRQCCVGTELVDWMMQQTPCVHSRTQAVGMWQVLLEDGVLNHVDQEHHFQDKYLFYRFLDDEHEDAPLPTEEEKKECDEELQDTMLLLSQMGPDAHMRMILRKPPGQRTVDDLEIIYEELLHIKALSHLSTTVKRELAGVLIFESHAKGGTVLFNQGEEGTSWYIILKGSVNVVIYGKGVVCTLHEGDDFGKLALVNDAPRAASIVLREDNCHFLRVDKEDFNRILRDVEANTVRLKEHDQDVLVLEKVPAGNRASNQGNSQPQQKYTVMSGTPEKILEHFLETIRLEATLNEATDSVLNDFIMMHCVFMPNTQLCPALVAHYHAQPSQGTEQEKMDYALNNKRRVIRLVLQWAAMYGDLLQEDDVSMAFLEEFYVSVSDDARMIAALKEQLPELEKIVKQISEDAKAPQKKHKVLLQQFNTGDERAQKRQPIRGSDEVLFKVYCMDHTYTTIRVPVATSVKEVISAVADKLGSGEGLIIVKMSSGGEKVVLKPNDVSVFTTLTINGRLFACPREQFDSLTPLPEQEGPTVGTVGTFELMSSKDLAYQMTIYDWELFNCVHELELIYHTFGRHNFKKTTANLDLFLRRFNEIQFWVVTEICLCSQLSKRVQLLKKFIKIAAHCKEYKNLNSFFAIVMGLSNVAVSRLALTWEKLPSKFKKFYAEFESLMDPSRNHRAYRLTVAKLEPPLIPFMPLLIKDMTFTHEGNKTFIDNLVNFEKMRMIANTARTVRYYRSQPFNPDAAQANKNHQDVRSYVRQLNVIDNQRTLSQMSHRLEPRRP
Sequence of Glucocorticoid receptor (Homo sapiens) (P04150 whole entry, looked up, the tested form may be a part): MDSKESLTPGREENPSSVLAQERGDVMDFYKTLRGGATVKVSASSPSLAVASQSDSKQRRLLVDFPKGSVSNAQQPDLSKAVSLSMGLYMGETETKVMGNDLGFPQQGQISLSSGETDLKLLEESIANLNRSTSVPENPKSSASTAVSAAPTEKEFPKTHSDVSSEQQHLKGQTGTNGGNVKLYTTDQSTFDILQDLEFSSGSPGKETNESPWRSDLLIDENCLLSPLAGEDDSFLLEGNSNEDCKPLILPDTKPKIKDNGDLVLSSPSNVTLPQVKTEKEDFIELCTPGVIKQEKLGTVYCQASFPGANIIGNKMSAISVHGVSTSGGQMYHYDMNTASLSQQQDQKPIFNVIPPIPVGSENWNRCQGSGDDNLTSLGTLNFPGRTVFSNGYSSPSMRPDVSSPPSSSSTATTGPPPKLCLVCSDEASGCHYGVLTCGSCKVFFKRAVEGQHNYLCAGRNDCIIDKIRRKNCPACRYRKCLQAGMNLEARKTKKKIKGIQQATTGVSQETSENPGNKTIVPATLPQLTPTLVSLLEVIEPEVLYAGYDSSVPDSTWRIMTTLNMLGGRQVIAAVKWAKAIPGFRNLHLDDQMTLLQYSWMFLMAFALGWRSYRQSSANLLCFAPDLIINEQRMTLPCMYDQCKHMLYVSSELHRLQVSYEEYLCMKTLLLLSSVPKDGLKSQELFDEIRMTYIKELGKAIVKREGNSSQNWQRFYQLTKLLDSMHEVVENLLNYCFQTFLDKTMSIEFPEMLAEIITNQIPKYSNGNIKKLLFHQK
Sequence of Rap guanine nucleotide exchange factor 3 (Homo sapiens) (O95398 whole entry, looked up): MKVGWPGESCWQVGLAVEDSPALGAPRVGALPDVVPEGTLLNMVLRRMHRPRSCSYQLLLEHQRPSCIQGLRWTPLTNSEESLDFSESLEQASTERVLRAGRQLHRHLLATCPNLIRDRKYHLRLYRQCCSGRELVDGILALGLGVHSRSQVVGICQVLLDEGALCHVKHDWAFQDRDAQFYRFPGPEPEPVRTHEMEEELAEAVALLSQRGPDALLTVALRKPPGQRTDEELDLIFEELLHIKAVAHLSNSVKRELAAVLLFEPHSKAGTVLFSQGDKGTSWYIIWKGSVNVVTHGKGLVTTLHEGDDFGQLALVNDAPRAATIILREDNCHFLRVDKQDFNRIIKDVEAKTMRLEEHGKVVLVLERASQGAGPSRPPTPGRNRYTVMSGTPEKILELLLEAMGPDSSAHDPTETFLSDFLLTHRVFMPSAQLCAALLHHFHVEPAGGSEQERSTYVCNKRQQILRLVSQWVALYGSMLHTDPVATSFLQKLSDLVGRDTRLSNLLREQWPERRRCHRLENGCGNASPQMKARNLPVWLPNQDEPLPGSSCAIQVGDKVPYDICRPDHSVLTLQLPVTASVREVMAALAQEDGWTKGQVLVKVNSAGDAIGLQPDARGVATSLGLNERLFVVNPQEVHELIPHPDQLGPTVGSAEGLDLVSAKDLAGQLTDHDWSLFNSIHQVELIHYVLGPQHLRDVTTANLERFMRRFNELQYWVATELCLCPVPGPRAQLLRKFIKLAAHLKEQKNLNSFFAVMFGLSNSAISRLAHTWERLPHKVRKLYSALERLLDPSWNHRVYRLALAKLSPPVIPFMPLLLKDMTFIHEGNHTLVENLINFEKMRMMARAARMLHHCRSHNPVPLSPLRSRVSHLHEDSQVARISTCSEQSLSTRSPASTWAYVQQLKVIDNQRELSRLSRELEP
Sequence of 3',5'-cyclic-AMP phosphodiesterase 4B (Homo sapiens) (Q07343 whole entry, looked up): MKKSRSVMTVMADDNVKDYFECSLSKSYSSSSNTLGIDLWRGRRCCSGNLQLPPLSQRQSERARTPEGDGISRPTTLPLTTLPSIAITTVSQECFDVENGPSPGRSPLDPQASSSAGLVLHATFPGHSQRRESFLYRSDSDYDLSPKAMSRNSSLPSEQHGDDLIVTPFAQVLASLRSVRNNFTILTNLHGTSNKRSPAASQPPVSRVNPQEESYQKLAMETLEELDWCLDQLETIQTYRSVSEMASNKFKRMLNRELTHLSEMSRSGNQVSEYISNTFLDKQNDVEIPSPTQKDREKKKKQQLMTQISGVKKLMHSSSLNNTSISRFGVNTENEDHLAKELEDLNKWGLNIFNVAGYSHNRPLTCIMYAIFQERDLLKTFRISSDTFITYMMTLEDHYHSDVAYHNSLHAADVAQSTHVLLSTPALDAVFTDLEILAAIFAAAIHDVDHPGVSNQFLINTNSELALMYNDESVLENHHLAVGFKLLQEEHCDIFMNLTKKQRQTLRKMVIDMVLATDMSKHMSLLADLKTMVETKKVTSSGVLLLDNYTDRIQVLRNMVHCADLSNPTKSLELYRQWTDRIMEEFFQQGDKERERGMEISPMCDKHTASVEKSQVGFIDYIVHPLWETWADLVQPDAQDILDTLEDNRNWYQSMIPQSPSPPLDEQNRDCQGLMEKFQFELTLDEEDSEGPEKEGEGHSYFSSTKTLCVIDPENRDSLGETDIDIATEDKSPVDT

With `Cc1ccccc1-c1nc(N(C)Cc2ccco2)c2ccccc2n1`, the Potency is > 11.4 µM (inactive) in [1]; 1.58 µM (active) in experiment [3]; > 46 µM (inactive) in experiment [6]; > 46 µM (inactive) in experiment [7]; 28.2 µM (active) in experiment [10]; 35 µM (active) in experiment [15]. Besides, the values for the activity change, negative = inhibition in experiment [2] and in experiment [4] were 13.9% (inactive) and -24% (inactive), respectively. Moreover, in experiment [5], the activity, negative = inhibition is -5.08% (inactive). For the same compound, the Potency entry in experiment [8], in experiment [9], in experiment [12], in experiment [13] and in experiment [14] was “inactive” in each case. In addition, in experiment [11], the result was inactive.

Regarding `COc1cccc(Nc2ncc3nc(-c4cn(C)c5ccccc45)c(=O)n(C[C@H]4CCCO4)c3n2)c1`, the Potency in experiment [1] was > 11.4 µM (inactive); in [6] it was > 9.22 µM (inactive); in experiment [7], > 46 µM (inactive). Moreover, the activity change, negative = inhibition in experiment [2] is -25.8% (inactive); in experiment [4], -1.76% (inactive). Moreover, in experiment [5], the activity, negative = inhibition is 8.32% (inactive). For the same compound, the Potency entry in experiment [8], in experiment [16], in experiment [9], in experiment [12], in experiment [13] and in experiment [14] was “inactive” in each case. For the same compound, the Potency result in experiment [15] was “inactive”. Moreover, the outcome in experiment [11] was inactive.

With `COCCNc1nc(-c2ccccc2C)nc2ccccc12`, the values for the Potency in experiment [3], in [6] and in experiment [7] were 1.26 µM (active), > 46 µM (inactive) and > 46 µM (inactive), respectively. The activity change, negative = inhibition in experiment [4] is -2.48% (inactive); in experiment [19], 7.59% (inactive). The activity, negative = inhibition in experiment [5] was 5.05% (inactive). Besides, the Potency entry in [8], in experiment [16], in experiment [17] and in [18] was “inactive” in each case. For the same compound, the max response in experiment [19] (setting [20]) is 3.47%; in experiment [19] (setting [21]) it was 22.3%. In experiment [11], the result was inactive.

On to `COc1ccc(CNc2cc(-c3ccccc3C)ncn2)c(OC)c1`, for which the results for the Potency in [1], in experiment [6] and in [7] were > 11.4 µM (inactive), > 46 µM (inactive) and > 46 µM (inactive), respectively. The activity change, negative = inhibition in experiment [4] was -16.6% (inactive). In addition, the activity, negative = inhibition in experiment [5] is -12.7% (inactive). In addition, the Potency entry in experiment [8], in experiment [9], in experiment [12], in experiment [13], in experiment [14] and in [15] was “inactive” throughout. In [11], the outcome was inactive.

Turning to `COCC(=O)N1CCC2(CCN(Cc3ccc(C#N)cc3)CC2)CC1`, the activity change, negative = inhibition in experiment [2] was -9.28% (inactive); in experiment [19], 4.27% (inactive). Besides, in experiment [5], the activity, negative = inhibition was -0.16% (inactive). Moreover, the Potency in [7] is > 46 µM (inactive). Further, the Potency result in experiment [8] and in [16] was “inactive” each time. Besides, the values for the max response in experiment [19] (setting [20]) and in experiment [19] (setting [21]) were 17% and 24.9%, respectively. In addition, the outcome in experiment [11] was inactive.

For `O=C(c1ccco1)N1CCC[C@@]2(CCN(c3ccccn3)C2)C1`, the activity change, negative = inhibition is 4.46% (inactive) in experiment [2], -3.78% (inactive) in [4] and 4.34% (inactive) in [19]. Moreover, in experiment [5], the activity, negative = inhibition was -0.822% (inactive). Besides, the Potency in experiment [7] is > 46 µM (inactive). The Potency entry in experiment [8] and in [16] was “inactive” each time. In addition, the max response was 22.6% in experiment [19] (setting [20]) and 30% in experiment [19] (setting [21]). Further, the result in experiment [11] was inactive.

Consider `COc1cccc(Nc2ncc3nc(-c4cccs4)c(=O)n(-c4ccccc4)c3n2)c1`, for which the Potency is > 11.4 µM (inactive) in experiment [1]; 3.16 µM (active) in experiment [3]; > 46 µM (inactive) in experiment [7]; 35.5 µM (active) in experiment [10]; 70.6 µM (active) in experiment [13]. Also, the activity change, negative = inhibition is -24.2% (inactive) in [2] and -15.6% (inactive) in experiment [4]. Further, the activity, negative = inhibition in [5] is 3.1% (inactive). For the same compound, the Potency result in experiment [8], in experiment [16], in experiment [17], in [9], in [12] and in [15] was “inactive” in each case. Also, the result in experiment [11] was inactive.

These data come from PubChem BioAssay (NCATS).
